Compounds with a hit are over-represented: about 2.2% of the library has one in this group of screens.
C8 TRAIL sens = caspase-8 TRAIL sensitization; inhibition (viability loss, TRAIL sensitization), % at 10 µM; 360,000 compounds, 1% hits; NB7+C8 cells + TRAIL, ATPlite viability luminescence;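 active = compounds causing at least 50% loss of cell viability in the single-dose screen, relative to plate controls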
PPC-1+TRAIL kill = compounds killing PPC-1 cancer cells with TRAIL present (potentiator screen, no TRAIL-free arm) | 220,000 compounds, 0.41% hits | cell killing (% activity), % at 4 µM or 5 µM | PPC-1 cells + TRAIL, ATPLite viability luminescence | AID 1443;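 active = cell killing above 50% in the first pass at 4 µM, then a duplicate retest at 5 µM averaging 50% or more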;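 also: plate controls were cells with TRAIL plus DMSO for no effect and medium-only wells lacking cells for full effect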
KKLEB cytotox = counter-screen for CF NF-kB inhibitors: cytotoxicity; KKLEB CF airway cells viability, ATPlite luminescence, overnight; stronger effect = lower value; cells stimulated with P. aeruginosa culture filtrate; activity change (cytotoxicity), % at 5 µM; 360,000 compounds, 0.36% hits; AID 602141;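 active = corrected activity change at or below -50% at 5 µM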
hiPSC survival = enhancers of human iPSC single-cell survival. hiPSC single-cell survival, ATPlite luminescence; 100% = ROCK inhibitor wells, 0% = DMSO. survival enhancement, % at 20 µM. 360,000 compounds, 0.044% hits. AID 602274; in the data active = survival enhancement above about 18%;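 also: cells exposed to compounds for 16 hours before the ATP read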
HIF-2a block = inhibitors of HIF-2a. 786-0 RCC cells HIF-2a reporter, luciferase luminescence, overnight. 360,000 compounds, 0.72% hits. inhibition, % at 18.8 µM;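 active = inhibition of the luminescence signal of 40% or more relative to plate controls, in a single-dose primary screen at 18.75 µM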
CF NFkB block = inhibitors of cystic fibrosis induced NF-kB; KKLEB NF-kB-GFP reporter, PAF-induced, GFP fluorescence overnight; inhibition, % at 5 µM; 360,000 compounds, 0.86% hits; AID 588850;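 active = at least 50% inhibition at 5 µM, scaled per plate between neutral and stimulator controls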;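 also: PAF is a Pseudomonas aeruginosa culture filtrate used as stimulus; plate controls were PAF-stimulated DMSO wells for no effect and unstimulated DMSO wells for full effect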
Starred values were filed as active, the others as inactive.

Screening Oc1ccc(Nc2nc3ccccc3nc2Nc2ccc(O)cc2)cc1 returned C8 TRAIL sens 32, PPC-1+TRAIL kill 2, KKLEB cytotox -6, hiPSC survival -4, HIF-2a block 75* and CF NFkB block 21.
For Cc1cc(C(=O)CSc2nnc3ccccn23)c(C)n1-c1ccccc1 the results were C8 TRAIL sens 53*, PPC-1+TRAIL kill 33, KKLEB cytotox 3, hiPSC survival -1, HIF-2a block 84* and CF NFkB block -18.
Screening O=C(CSc1nc2ccccc2c(=O)n1-c1ccc(SC(F)F)cc1)Nc1ccc(N2CCOCC2)cc1 returned C8 TRAIL sens 15, PPC-1+TRAIL kill 29, KKLEB cytotox -66*, hiPSC survival -3, HIF-2a block 4 and CF NFkB block 66*.
`CCCCN(Cc1nc2ccccc2c(=O)[nH]1)C(=O)c1nn(C)c(=O)c2ccccc12` gave C8 TRAIL sens -3, KKLEB cytotox 0, hiPSC survival -1, HIF-2a block 0 and CF NFkB block 18.
Screening O=C1C2C3C=CC(CO)(O3)C2C(=O)N1c1ccccc1-c1ccccc1 (centres undefined) returned C8 TRAIL sens -9, PPC-1+TRAIL kill 3, KKLEB cytotox -31, hiPSC survival -2, HIF-2a block 11 and CF NFkB block 76*.
O=C(Nc1cc(S(=O)(=O)N2CCCCC2)ccc1O)c1ccccc1NS(=O)(=O)c1ccc(F)cc1 was read as C8 TRAIL sens -8, PPC-1+TRAIL kill 10, KKLEB cytotox -1, hiPSC survival 0, HIF-2a block 13 and CF NFkB block 10.
Screening C=CCc1ccc(OC)c(OC)c1 returned C8 TRAIL sens -18, KKLEB cytotox 10, hiPSC survival -1, HIF-2a block 8 and CF NFkB block 6.
For Cc1cc(NC(=O)COC(=O)c2cc(S(=O)(=O)N(C)C)ccc2Cl)no1 the results were C8 TRAIL sens -6, KKLEB cytotox 0, hiPSC survival 0, HIF-2a block 14 and CF NFkB block 20.
`Cc1nc(Nc2nc3c(c(=O)[nH]2)CCC3)nc2ccccc12` gave C8 TRAIL sens 11, KKLEB cytotox -3, hiPSC survival 1, HIF-2a block -82 and CF NFkB block 65*.
Nc1c(Cl)ncnc1N/N=C/c1ccccn1 was read as PPC-1+TRAIL kill 20.
`CCOc1cc2c3c(c1)C(C)=CC(C)(C)N3C(=O)C2=O` gave C8 TRAIL sens 4, PPC-1+TRAIL kill 9, KKLEB cytotox -3, hiPSC survival 0, HIF-2a block 14 and CF NFkB block 29.
COc1ccc(C2C(C(=O)N3CCN(c4ccccc4)CC3)c3ccccc3C(=O)N2C)cc1OC (centres undefined) was read as C8 TRAIL sens 68*, PPC-1+TRAIL kill 21, KKLEB cytotox 7, hiPSC survival 3, HIF-2a block 18 and CF NFkB block 0.
`CCCCCC(=O)N1C[C@H](n2cc(C3CC3)nn2)[C@@H](O)C[C@@H]1c1ccccc1` gave C8 TRAIL sens -3, KKLEB cytotox 3, hiPSC survival 6, HIF-2a block 9 and CF NFkB block 2.
c1ccc(CCNc2ncnc3ccccc23)cc1 was read as C8 TRAIL sens 43, PPC-1+TRAIL kill 17, KKLEB cytotox -13, hiPSC survival -3, HIF-2a block -167 and CF NFkB block 46.
For N#CC(=C1C=C(Br)C(=NO)C=C1Cl)c1ccc(Cl)cc1 the results were C8 TRAIL sens 3, KKLEB cytotox 3, hiPSC survival 1, HIF-2a block 14 and CF NFkB block 20.
`Fc1ccc(-c2nc(-c3cnccn3)no2)c(Cl)c1` gave C8 TRAIL sens 60*, PPC-1+TRAIL kill 49, KKLEB cytotox 4, hiPSC survival -1, HIF-2a block -126 and CF NFkB block -21.
`c1ccc(CSc2ccc(-c3cccs3)nn2)cc1` gave C8 TRAIL sens 54*, PPC-1+TRAIL kill 24, KKLEB cytotox -20, hiPSC survival -3, HIF-2a block -230 and CF NFkB block -9.
`Cc1cc(C(=O)NNS(=O)(=O)c2cc(C(=O)O)ccc2Cl)c(C)n1-c1ccccc1` gave C8 TRAIL sens 1, KKLEB cytotox -14, hiPSC survival 0, HIF-2a block 64* and CF NFkB block 9.
`Cc1cccc(N(C(=O)CNC(=O)c2ccco2)C(C(=O)NC2CCCCC2)c2cccnc2)c1` (centres undefined) gave C8 TRAIL sens 0, KKLEB cytotox -3, hiPSC survival 0, HIF-2a block 19 and CF NFkB block 0.
For CCc1ccc(NC2=CC(=O)C(=O)c3ccccc32)cc1 the results were C8 TRAIL sens 93*, KKLEB cytotox -91*, hiPSC survival 0, HIF-2a block -112 and CF NFkB block 96*.
CC12C=CC(=O)C=C1C(F)CC1C3CCC(O)(C(=O)CO)C3(C)CC(O)C12F (centres undefined) was read as C8 TRAIL sens 6, KKLEB cytotox 24, hiPSC survival -1, HIF-2a block 20 and CF NFkB block 69*.
`O=C(Nc1ccc(Cl)c(S(=O)(=O)N2CCOCC2)c1)c1cn2ccccc2n1` gave C8 TRAIL sens 15, PPC-1+TRAIL kill 4, KKLEB cytotox 6, hiPSC survival 1, HIF-2a block -4 and CF NFkB block 6.
Cc1cccc(/C=C/c2nc3ccccc3c(=O)[nH]2)c1 was read as C8 TRAIL sens 55*, PPC-1+TRAIL kill 41, KKLEB cytotox -26, hiPSC survival -5, HIF-2a block -220 and CF NFkB block 13.
For O=C(CN1CCCC1c1cccs1)N1CCN(S(=O)(=O)c2cccc(F)c2)CC1 (centres undefined) the results were C8 TRAIL sens -4, KKLEB cytotox 16, hiPSC survival 0, HIF-2a block 14 and CF NFkB block 8.
Screening CCCNC(=O)Nc1nc2ccccc2s1 returned C8 TRAIL sens 0, PPC-1+TRAIL kill 26, KKLEB cytotox -2, hiPSC survival 0, HIF-2a block -251 and CF NFkB block 21.
For CC(=O)N1C[C@H]2CON(C)[C@H]2C[C@H]1c1ccccc1 the results were C8 TRAIL sens 5, KKLEB cytotox 8, hiPSC survival 1, HIF-2a block 2 and CF NFkB block -19.
Screening Cc1ccc(S(=O)(=O)Oc2ccc(/C=N/N=C3/NC(=O)C(CC(=O)O)S3)cc2)cc1[N+](=O)[O-] (centres undefined) returned C8 TRAIL sens -26, KKLEB cytotox 24, hiPSC survival 0, HIF-2a block 20 and CF NFkB block -30.
Cc1ccc(-c2cnc(C(O)c3ccc(Cl)cc3C)[nH]2)cc1 (centres undefined) was read as C8 TRAIL sens -9, KKLEB cytotox -5, hiPSC survival 0, HIF-2a block 14 and CF NFkB block -34.
Screening CCN1CCN(Cc2ccc(NC(=O)c3cc(NC(=O)c4ccno4)cc(OC)c3)cc2C(F)(F)F)CC1 returned C8 TRAIL sens 11, PPC-1+TRAIL kill 9, KKLEB cytotox -4, hiPSC survival -2, HIF-2a block -26 and CF NFkB block 9.

Compound activity deposited in PubChem BioAssay by Sanford-Burnham Center for Chemical Genomics.
